Only some compounds are listed: those with a hit (about 4% of all), similar ones and a draw of the others.
OvCa metastasis = Primary qHTS assay for Inhibitors of ovarian cancer metastasis using an organotypic tumor microenvironment (TME) model; SKOV3ip1-GFP adhesion/invasion on 3D omental model, fluorescence; Potency, µM (top dose mostly 45.8 µM), usual class: inhibitors; 46,000 compounds, 0.1% hits; AID 1963576, 2024; further: nearly all actives have a fitted effect of over 65% in size
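qHTS, 4-pt dose (0.36-46 umol/L); SKOV3ip1-GFP, 1,200 cells/well, no FBS; primary omental fibroblast/mesothelial co-culture 48 h pre-grown; 2 h RT + 16 h 37 C; PBS wash, 4% PFA; GFP count 488/509 nm.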
p53null 39C tox = qHTS Screen for Compounds that Selectively Target Cancer Cells with p53 Mutations: Cytotoxicity of p53 Null Cells at the Nonpermissive Temperature; H1299 p53-null (neo) cells, 39C, ATPlite viability, 24 h; Potency, µM (doses to about 46.1 µM), usual class: cytotoxic; 55,000 compounds, 0.97% hits; further: nearly all actives have a fitted effect of over 50% in size
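Following overnight plating at 37C (600 cells/well), H1299-neo or H1299-p53A138V cells are dosed up to 46 uM. Incubation lasts 24 hr at 39C before ATP detection.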
NTMT1 inh = Primary qHTS for Inhibitors of N-terminal methyltransferase 1 (NTMT1): MTaseGlo Assay; Potency, µM (top dose mostly 114 µM), actives largely listed as inhibitors; NTMT1 MTase-Glo SAH luminescence, purified enzyme; 59,000 compounds, 2.5% hits; further: nearly all actives have a fitted effect of over 65% in size
Target sequence (Q9BV86 whole entry, looked up): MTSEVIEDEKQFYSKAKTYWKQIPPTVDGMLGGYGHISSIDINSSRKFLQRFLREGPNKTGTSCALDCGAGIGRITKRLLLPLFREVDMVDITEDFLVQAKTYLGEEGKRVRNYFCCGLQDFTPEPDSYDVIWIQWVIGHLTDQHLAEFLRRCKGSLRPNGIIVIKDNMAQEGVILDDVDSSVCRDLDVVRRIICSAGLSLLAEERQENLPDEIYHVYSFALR
DRV1 agonist = qHTS for Agonists of Human Resolvin D1 Receptor DRV1 | activation, % at 76.9 µM | 48,000 compounds, 2.5% hits | AID 1346428, 2018 | Probable G-protein coupled receptor 32 (Homo sapiens), O75388 | CHO-K1 GPR32 beta-arrestin PathHunter luminescence, 90 min; zero percent set by DMSO-only wells;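 active means activation of at least 60% and not above a set upper limit, about 1 call in 100 departs from these limits; inconclusive means activation of 40% to 60%, or above that upper limit; inactive means activation under 40%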
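Luminescent readout of beta-Gal complementation quantifies ligand-induced beta-arrestin association with GPR32 in CHO-K1 cells; 90 min compound incubation at 37 °C, detection 1 h at room temperature.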
p53null 32C kill = qHTS Screen for Compounds that Selectively Target Cancer Cells with p53 Mutations: Cytotoxicity of p53 Null Cells at the Permissive Temperature. H1299-neo p53 null cells, ATP luminescence, 24 h, 32C. Potency, µM (doses to about 46.1 µM), actives largely listed as cytotoxic. 55,000 compounds, 0.62% hits. AID 903, 2007; further: nearly all actives have a fitted effect of over 55% in size
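We seeded p53-null H1299-neo cells, incubated them overnight at 37C, and added compounds across a range up to 46 uM. After 24 hours at 32C, ATP reagent was applied for 20 min at room temperature and luminescence recorded.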
GALC G270D act = A Novel Cell-Based Assay to Identify Small Molecules for B -Galactocerebrosidase. 145M-Twi-hGALC-G270D cells (Twitcher mouse brain line with human GALC G270D), HMU-beta-Gal fluorescence, 48 h. Potency, µM (series often up to 57.5 µM), most hits filed as activators. 45,000 compounds, 0.1% hits. P54803; further: nearly all actives have a fitted effect of over 65% in size
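Brain-derived Twitcher mouse 145M-Twi cells stably expressing human GALC-G270D or wild-type GALC, treated live, then residual GALC activity read by fluorescence of HMU-b-Gal substrate (0.1 mM final) in citrate-phosphate buffer pH 5.2 with sodium taurocholate. Signal increase indicates enhancement.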
Numbers stand for hits; . = inactive; ? = inconclusive; / = no result given; ! = repeats disagree. Unless noted, the call rests on the fitted dose curve; in most records, active means well fitted curve in the direction sought with a large enough effect; inconclusive means small, poorly fitted or top-dose-only effect, or another doubt; inactive means no such curve, though single readings can be large; an effect the other way counts as inactive or inconclusive.

SMILES | OvCa metastasis | p53null 39C tox | NTMT1 inh | DRV1 agonist | p53null 32C kill | GALC G270D act
COc1ccc(-c2nnc(SC(C)C(=O)NNC(=O)c3ccc(C)cc3)o2)cc1 (stereo unspecified) | / | / | / | / | . | /
O=C(NCCc1nc2ccccc2n1CCOc1ccc(Cl)cc1)C1CCCCC1 | / | 12.6µM | . | / | . | /
CC(C)c1ccc(S(=O)(=O)/N=C2/C=C(Sc3ncn[nH]3)C(=O)c3ccccc32)cc1 | / | / | / | / | 6.3µM | /
O=c1[nH]c(CCl)nc2sc3c(c12)CCC3 | / | / | . | / | / | /
CC(C)(C)OC(=O)N1CCN(c2ccc(NCc3ccc4c(c3)OCO4)cc2)CC1 | / | / | . | / | / | /
COc1ccc(Br)cc1CC1C(=O)Nc2ccccc21 (stereo unspecified) | . | . | 25µM | . | . | .
CCc1ccccc1Nc1ncnc2c1cnn2-c1ccc(C)cc1C | . | . | ? | ? | . | .
Cc1ccc2occ(CC(=O)Nc3nnc(C(C)C)s3)c2c1 | . | . | . | . | . | .
O=C(O)CCc1cccc(O[C@@H]2O[C@H](CO)[C@@H](O)[C@H](O)[C@H]2O)c1O | / | / | . | / | / | /
COc1cc(-c2noc(C3CC(=O)N(c4cc(C)ccc4C)C3)n2)cc(OC)c1OC (stereo unspecified) | . | . | . | 76 | . | .
Cc1cc(C)cc(NC(=O)c2ccc3oc(=O)c(S(=O)(=O)c4ccc(F)cc4)cc3c2)c1 | . | . | . | 103 | . | .
Cc1ccc(-n2ncc3c(NCCO)ncnc32)cc1Cl | . | . | 35µM | . | ? | .
O=C(NCCc1ccc(Cl)cc1)c1ccc2c(c1)N(Cc1ccc(F)cc1Cl)C(=O)CS2 | . | . | . | . | . | .
Cc1cccc(CS(=O)(=O)c2ncc(Cl)c(C(=O)Nc3nnc(C(C)C)s3)n2)c1 | ? | 13µM | . | . | . | .
CC(C)C(N)C(=O)OCC(CO)OCn1cnc2c(=O)[nH]c(N)nc21 (stereo unspecified) | / | / | . | / | / | /
O=[S+]([O-])(Nc1ccc(-c2nc3ccccc3[nH]2)cc1)c1ccc2c(c1)OCO2 | / | / | . | / | / | /
Cc1[nH]c2ccccc2c1C1(O)C(=O)N(Cc2ccccc2)c2ccc(Br)cc21 (stereo unspecified) | . | ? | . | ? | . | .
CN[C@H](C(=O)N[C@H](C(=O)N(C)[C@H](/C=C(\C)C(=O)O)C(C)C)C(C)(C)C)C(C)(C)c1ccccc1 | / | / | . | / | / | /
CCc1ccc(C2=CC(c3c(F)cccc3Cl)n3c(nc4ccccc43)N2)cc1 (stereo unspecified) | . | ? | . | . | 8.91µM | .
CNC(=O)c1cc(Oc2ccc(NC(=O)Nc3ccc(Cl)c(C(F)(F)F)c3)cc2)ccn1 | . | / | . | 92 | / | .
COc1ccc(-c2cc(C(F)(F)F)nc(SCCC(=O)Nc3ccccc3F)n2)cc1 | . | . | . | . | . | .
N[C@@H]1CN(c2c(F)cc3c(=O)c(C(=O)O)cn([C@@H]4C[C@@H]4F)c3c2Cl)CC12CC2 | / | / | . | / | / | /
Cc1cc2c(cc1C)NC(CC(=O)Nc1cccc(Cl)c1)C(=O)N2 (stereo unspecified) | . | ? | . | . | . | .
CCOC(=O)N1CCN(C(=O)Cn2sc3nc(C)cc(C)c3c2=O)CC1 | / | / | 3.16µM | / | / | /
O=C1C(Cl)=C(NCCN2CCOCC2)C(=O)c2ncccc21 | 5.9µM | / | ? | / | / | /
C[C@]1(OC(=O)/C=C\c2ccc(O)cc2)C[C@@H](O)[C@]2(O)C=CO[C@@H](O[C@@H]3O[C@H](CO)[C@@H](O)[C@H](O)[C@H]3O)C12 (stereo partly specified) | / | / | . | / | / | /
CCN(CC)CCCC[C@H](NC(=O)[C@H](CC(C)C)NC(=O)[C@H](C)NC(=O)[C@H](Cc1ccccc1)NC(=O)c1ccc(C(C)(C)C)cc1)C(=O)N[C@@H](CO)C(=O)OC | / | / | . | / | / | /
